# Experimental data from PubChem BioAssay AID449762 (Southern Research Specialized Biocontainment Screening …, 2010).
# Out of some 330,000 compounds screened, about 1,900 (0.58%) were called active. Not shown: some 4% with an inconclusive outcome. Cut-off read from the data, not from the text of the source: inconclusive = inhibition above about 70% without an active follow-up result; inactive = below that. These entries were drawn from the full list. Results with a measured potency or affinity are listed apart.
# Assay: M. tuberculosis growth inhibition, HTS (AID 449762);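 note: bacterial growth assessed after seven days of incubation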
# Conditions: M. tuberculosis H37Rv growth inhibition, 7H9 media; at 25 µM; hits give high values
row,SMILES,inhibition
1,COc1ccc(-c2noc(-c3ccco3)n2)cc1OC,-0.61% (inactive)
2,COc1ccc(-c2cc(C(=O)O)c3c(C)nn(-c4ccccn4)c3n2)cc1,10.2% (inactive)
3,CCOC(=O)c1cc(-c2ccncc2)nc2c1c(C)nn2-c1ccccn1,0.76% (inactive)
4,O=C(NC1CCCC1)C(c1ccncc1)N(C(=O)c1csnn1)C1CCCC1 (stereo not given),3.35% (inactive)
5,Nc1nc(-c2ccc(Cl)cc2)c(S(=O)(=O)c2ccccc2)s1,-1.98% (inactive)
6,Cc1nnsc1S(=O)(=O)c1ccccc1,-0.59% (inactive)
7,COc1ccc(N(CC(=O)NC2CCCC2)S(=O)(=O)c2c(C)[nH]c(=O)[nH]c2=O)cc1,-3.45% (inactive)
8,Cc1ccc(OCCNC(=O)CNC(=O)c2ccc(C)cc2)cc1,5.29% (inactive)
9,Cc1cc(CN(C)C(=O)c2cc(COc3ccc(C)c(C)c3)on2)on1,7.13% (inactive)
10,Cc1ccc(OCc2cc(C(=O)N(C)Cc3nccn3C)no2)cc1C,8.06% (inactive)
11,Nc1c(C(=O)c2ccc(Cl)cc2)oc2ccccc12,-21.2% (inactive)
12,Cc1cc(C)c(NC(=O)C(C)(C)C)c(Cl)c1,-1.65% (inactive)
13,COc1ccc(C(CNC(=O)C(C)(C)Oc2ccc(Cl)cc2)N2CCCC2)cc1 (stereo not given),-9.42% (inactive)
14,COc1ccc(C(CNC(=O)C(C)(C)Oc2ccc(Cl)cc2)N2CCCCC2)cc1 (stereo not given),-12.8% (inactive)
15,CCN(CC)S(=O)(=O)c1ccc(NC(=O)c2ccc(Cl)nc2)cc1,4% (inactive)
16,O=C(O)c1ccccc1/C=N/Nc1ccc(S(=O)(=O)N2CCCC2)cc1[N+](=O)[O-],-1.83% (inactive)
17,COc1ccc(Cc2nc3ccc(C(=O)N(C)C(C)c4nccs4)cc3o2)cc1 (stereo not given),1.57% (inactive)
18,COc1ccc(-c2ccc([C@H]3[C@H]4C=CC[C@@H](C)[C@@H]4C(=O)N3Cc3ccccc3)c(F)c2)cc1C,-3.73% (inactive)
19,CC1(c2ccc(Cl)cc2Cl)OCC(Cn2ccnc2)O1 (stereo not given),-2.41% (inactive)
20,CCC(C)n1ncn(-c2ccc(N3CCN(c4ccc(OCC5COC(Cn6cncn6)(c6ccc(Cl)cc6Cl)O5)cc4)CC3)cc2)c1=O (stereo not given),-3.37% (inactive)
21,FC(F)(F)c1cc(N2CCNCC2)c2ccccc2n1,4.5% (inactive)
22,COc1ccc2cc(S(=O)(=O)NCc3cccnc3)ccc2c1,-6.19% (inactive)
23,c1ccc(OCc2nnc(-c3ccccc3)o2)cc1,3.84% (inactive)
24,Oc1ccccc1-c1nnc(COc2ccc(Cl)cc2Cl)o1,2.32% (inactive)
25,Cc1ccccc1C(=O)Nc1cccc(-c2cn3ccccc3n2)c1,35.7% (inactive)
